Measurements from PubChem BioAssay (NCI).
Compounds without any hit were thinned out: in the full panel of roughly 83,000, 20% have a hit.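 Assay: single dose, 48 h. Readout: percent growth (0 = no net growth; negative = cell death). Active: <10.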 The source made the active and inactive calls.

Legend:
Assay in all cases: NCI-60 one-dose screen, 48 h (100 = growth as untreated, 0 = no growth, -100 = all killed)
Conditions in all cases: 10 µM unless noted
[1] = test system: HCT-15 colon
[2] = test system: HT29 colon
[3] = test system: SNB-75 CNS
[4] = test system: SNB-19 CNS
[5] = test system: U251 CNS
[6] = test system: PC-3 prostate
[7] = test system: SK-MEL-5 melanoma
[8] = test system: UACC-62 melanoma
[9] = test system: LOX IMVI melanoma
[10] = test system: SK-MEL-28 melanoma
[11] = test system: SK-MEL-2 melanoma
[12] = test system: SN12C renal
[13] = test system: UO-31 renal
[14] = test system: TK-10 renal
[15] = test system: CAKI-1 renal
[16] = test system: A498 renal
[17] = test system: CCRF-CEM leukemia
[18] = test system: MOLT-4 leukemia
[19] = test system: ACHN renal

Measured: growth

N#CC1=C(N)OC2=C(C(=O)CCC2)C1c1ccco1 (configuration not stated)
inactive: [1] 104% | [2] 109% | [3] 95.7% | [4] 98.3% | [5] 99.3% | [6] 102% | [7] 101% | [8] 112% | [9] 96.4% | [10] 111% | [11] 97.8% | [12] 107% | [13] 79.3% | [14] 96.4% | [15] 93% | [16] 112% | [17] 107% | [18] 97.9%

COc1ccc(/C=C/C(=O)c2cc(OC)c(OC)c(OC)c2)cc1OCc1cn(Cc2ccc(F)cc2)nn1
inactive: [1] 23.8% | [3] 27.5% | [4] 78.4% | [5] 19.3% | [6] 35.1% | [7] 80.8% | [8] 64.4% | [9] 13.3% | [10] 87.3% | [11] 90% | [12] 29.2% | [13] 30.8% | [19] 57.9% | [16] 78.7% | [18] 58.1%
active: [2] 4.82% | [15] 4.33% | [17] 0.459%

CC(=O)Nc1ccc(S(=O)(=O)N2C(=O)CCC2C(=O)Nc2ccccc2)cc1 (configuration not stated)
active: [15] 9.53%
inactive: [1] 45.8% | [2] 34% | [3] 28.9% | [4] 45% | [5] 29.4% | [6] 26.7% | [7] 20.2% | [8] 11% | [9] 29.9% | [10] 48.6% | [11] 43.9% | [12] 40.4% | [13] 14.1% | [14] 27.5% | [17] 17.7% | [18] 28.8%

CN=S(=O)(NC(=O)c1ccc(Cl)cc1Cl)c1ccc(Br)s1 (configuration not stated)
inactive: [1] 99.9% | [2] 112% | [3] 73.4% | [4] 103% | [5] 89.3% | [6] 79.2% | [7] 95.3% | [8] 99.9% | [9] 105% | [10] 102% | [11] 108% | [12] 105% | [13] 89.4% | [14] 106% | [16] 67.8% | [17] 96.8% | [18] 93.3%

COc1ccc(C(=O)c2cc(OC)c(OC)c(OC)c2)cc1/C=C/C(=O)c1ccc(OC)c(OC)c1
inactive: [1] 12.8% | [3] 22.9% | [4] 33.2% | [5] 25.5% | [6] 33.9% | [7] 21.5% | [8] 24.8% | [9] 10.9% | [10] 21.8% | [11] 20.9% | [12] 42.3% | [13] 26.3% | [14] 63.8% | [19] 20.4% | [16] 74.1% | [18] 12.8%
active: [2] 9.61% | [17] 6.83%

COc1cc2c3c(c(=O)oc2cc1OS(=O)(=O)c1ccc(C(F)(F)F)cc1)CCCCC3
inactive: [1] 79.2% | [2] 78.8% | [4] 76.7% | [5] 82.1% | [6] 68.1% | [7] 69.5% | [8] 68.1% | [9] 93.5% | [10] 76.3% | [11] 90.5% | [12] 89.7% | [13] 92.6% | [14] 122% | [19] 72.5% | [16] 86.3% | [17] 90.2% | [18] 95.9%
active: [3] 8.09%

COc1c(NC[C@H]2OC(O)[C@H](O)[C@@H](O)[C@@H]2O)c(=O)c1=O (some centres not stated)
inactive: [1] 107% | [2] 118% | [3] 70.9% | [4] 109% | [5] 95.4% | [6] 92.7% | [7] 100% | [8] 96.6% | [9] 95.5% | [10] 107% | [11] 121% | [12] 101% | [13] 86.7% | [14] 97% | [19] 105% | [16] 73% | [17] 81.2% | [18] 102%

CCCCCCCCCCCCCCCCC(Br)C(=O)O (configuration not stated)
inactive: [1] 83% | [2] 108% | [3] 86.5% | [4] 105% | [5] 102% | [6] 103% | [7] 103% | [8] 105% | [9] 106% | [10] 100% | [11] 94.4% | [12] 102% | [13] 87.9% | [14] 116% | [15] 101% | [16] 94.7% | [18] 97.5%

COc1ccc(-c2cn[nH]c2-c2cc(OC)c3c(c2)OCO3)cc1
active: [2] 5.01% | [3] -12.9% | [5] 9.27% | [11] -9.32% | [16] -18.8% | [17] 2.12% | [18] 3.98%
inactive: [1] 18.6% | [4] 41.7% | [6] 11.1% | [7] 32% | [8] 15.8% | [9] 22.8% | [10] 39.4% | [12] 34% | [13] 27.8% | [19] 39.5% | [15] 24.9%

COc1ccc(NC(=O)CSc2nc3ccccc3c(=O)n2-c2ccccc2C(F)(F)F)c(OC)c1OC
inactive: [1] 105% | [2] 104% | [3] 83.9% | [4] 88.8% | [5] 95.7% | [6] 100% | [7] 98.2% | [8] 87.5% | [9] 98.9% | [10] 106% | [11] 121% | [12] 93% | [13] 91.9% | [19] 99.2% | [15] 98.4% | [16] 74.8% | [17] 101% | [18] 107%

CCN(Cc1ccccc1)c1ccc(SC#N)cc1
inactive: [1] 64.8% | [2] 70.5% | [3] 83.1% | [4] 90.7% | [5] 81.5% | [6] 30.5% | [7] 93.8% | [8] 90.4% | [9] 49.2% | [10] 86.7% | [11] 104% | [12] 87.9% | [13] 32.9% | [14] 102% | [15] 92.6% | [16] 86.9% | [17] 13% | [18] 59.5%

COc1ccc(-c2nnc(COc3ccc(NS(=O)(=O)c4ccc(OC)cc4)cc3F)o2)cc1
inactive: [1] 85.1% | [2] 91.1% | [3] 77.4% | [4] 84% | [5] 82.2% | [6] 56.3% | [7] 43.9% | [8] 64.8% | [9] 86.3% | [10] 97% | [11] 68.2% | [12] 89.8% | [13] 51.1% | [14] 80.9% | [15] 64.1% | [16] 59.2% | [17] 43.1% | [18] 60%

COc1cc(C(=O)/C=C/c2cc(C(=O)c3cc(OC)c(OC)c(OC)c3)ccc2OC)ccc1N
active: [1] -10.2% | [2] -58.3% | [4] -7.07% | [5] -79.9% | [6] -20.6% | [7] -83.3% | [8] -79.8% | [9] -78.8% | [10] -53.4% | [11] -38.6% | [13] -86.7% | [19] -88.5% | [16] -6.91% | [17] -10.7% | [18] 4.31%
inactive: [3] 29.5% | [12] 18.8% | [14] 13.1%

CCn1cc(C(=O)O)c(=O)c2cc(F)c(N3CCN(S(=O)(=O)c4ccc(OC)c(OC)c4)CC3)cc21
inactive: [1] 102% | [2] 102% | [3] 85.5% | [4] 96.2% | [5] 106% | [6] 90% | [7] 93.5% | [8] 95.2% | [9] 85.8% | [10] 102% | [11] 91.8% | [12] 101% | [13] 62.1% | [14] 100% | [15] 99% | [16] 90.4% | [17] 99.7% | [18] 78.9%

COc1cccc(C2CC(=O)Nc3c2c(C)nn3-c2nc3ccccc3[nH]2)c1OC (configuration not stated)
inactive: [1] 59.4% | [2] 86.6% | [3] 74.8% | [4] 87.1% | [5] 63.6% | [6] 62.8% | [7] 60.1% | [8] 51.3% | [9] 54.2% | [10] 79.5% | [11] 72.7% | [12] 75.5% | [13] 73.1% | [19] 56.5% | [15] 80.6%
active: [16] -5.31% | [17] 8.46% | [18] -31%

CC(C)(C)OC(=O)N[C@@H](Cc1ccccc1)C(=O)N(Cc1ccccc1)C1(C(=O)NCc2ccccc2)CCN(Cc2ccccc2)CC1
active: [6] 1.58% | [18] 7.74%
inactive: [1] 36.1% | [2] 23.9% | [3] 44.9% | [4] 31.6% | [5] 33.8% | [7] 24.3% | [8] 26% | [9] 39% | [10] 69.9% | [11] 55.9% | [12] 19.3% | [13] 15.5% | [14] 62.3% | [19] 40.8% | [17] 33.9%

COc1ccccc1CNCCCN1C(=O)c2ccc3c4c(ccc(c24)C1=O)C(=O)N(CCCNCCCCNCCCCN)C3=O
inactive: [1] 30.6% | [19] 17.2% | [15] 64% | [17] 13.8% | [18] 11.3%
active: [2] 1.62% | [3] -37.8% | [4] 4.86% | [5] 0.458% | [6] -12.5% | [7] -85% | [8] -75% | [9] -3.52% | [10] -13.9% | [11] -55.8% | [12] 6.05% | [13] 8.57% | [16] 9.03%
